# Rows were chosen to be rich in hits. Some 4.9% of all compounds tested hit in one or more screens of this group.
# NLRP3 yeast inh: blocks the NALP3 inflammasome reconstituted in yeast; Yeast reconstituted NLRP3/ASC/caspase-1, beta-gal luminescence, 24 h; inhibition, % at 10 µM; 0.39% of 330,000 active; AID 2825;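 active means inhibition of 50% or more; inactive means inhibition below 50%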;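 further: plate controls were induced DMSO wells for no effect and uninduced yeast grown without galactose for full effect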
# tim10-1 inh: tim10-1 yeast growth inhibition | S. cerevisiae tim10-1 ts strain growth, BacTiter-Glo, 24 h | inhibition, % at 20 µM | 2.2% of 330,000 active | AID 463190;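 active means inhibition of at least 40%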;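 further: mutant grown at 25 °C; 0% = DMSO wells with yeast and 100% = wells holding no yeast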
# tim23-1 inh: growth inhibitors of tim23-1 mutant yeast; inhibition, % at 20 µM; 1.3% of 330,000 active; S. cerevisiae tim23-1 growth, BacTiter-Glo luminescence, 24 h;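 active means growth inhibition of the mutant yeast at or above 50%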;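 further: temperature-sensitive mutant grown at 25 °C; plate controls were DMSO-treated mutant yeast for no effect and medium wells lacking yeast for full effect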
# NALP1 yeast inh: blocks the NALP1 inflammasome reconstituted in yeast | S. cerevisiae NALP1/ASC/caspase-1 growth, X-gal OD620, 72 h | inhibition, % at 10 µM | 0.61% of 280,000 active | AID 2071; in the data active means inhibition mostly above about 24%, no sharp cut-off; inactive means mostly below about 32%
# SKKanGAS inh: blocks kanamycin growth of S. pyogenes SKKanGAS strain. BacTiter-Glo, 6 h. inhibition, % at 7.5 µM. 1.3% of 300,000 active. AID 1662;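 active means mean replicate score, as percent of positive control median, at least 50; inconclusive means mean below 50 but one replicate at or above 50; inactive means mean and every replicate below 50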;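 further: strain carries kanamycin resistance gene driven by streptokinase promoter and grows in 40 µg/ml kanamycin; loss of luminescence reflects streptokinase promoter inhibition or plain growth inhibition; 0% = median of DMSO wells and 100% = positive control at its reference dose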
# TIM10 inh: growth inhibitors of TIM10 yeast strain | 1.4% of 330,000 active | S. cerevisiae TIM10 strain growth, BacTiter-Glo luminescence, 24 h | inhibition, % at 10 µM;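 active means inhibition of 40% or more at the single tested concentration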;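 further: wild-type TIM10 isogenic control strain grown at permissive 25 °C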
# TIM10 conf: confirmation of TIM10 yeast growth inhibitors; AID 463215; 63% of 4,600 active; inhibition, % at 10 µM; S. cerevisiae tim10 strain growth, BacTiter-Glo luminescence, 24 h; shares compounds with TIM10 inh;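 active means inhibition of yeast growth at or above a set limit in either of two replicates at 10 µM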;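 further: this counterscreen used the strain with wild-type TIM10; 0% = yeast with DMSO and 100% = medium wells lacking yeast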
# Active calls of the source: *; ? = inconclusive; . = not tested or not shown.
SMILES,NLRP3 yeast inh,tim10-1 inh,tim23-1 inh,NALP1 yeast inh,SKKanGAS inh,TIM10 inh,TIM10 conf
CCCCNc1c(C(=O)OCC)c(C)nc2c1cnn2CC,43.7,19.9,42.1,.,10.3,6.0,.
CSc1ccc(C(=S)N2CCCC2)cc1,13.8,-2.0,-8.0,-1.7,-3.5,59.2*,2.9
Cn1cnc([N+](=O)[O-])c1NC(C)(C)C,15.1,-15.6,0.2,31.3,-2.7,2.4,.
Cc1csc(NC(=O)CSc2nc3nc(C)cc(C)n3n2)n1,14.0,-9.3,9.1,.,.,1.2,.
O=C(NC(=S)N1CCc2ccccc21)c1ccccc1Br,43.6,23.8,33.8,29.2,-3.5,40.6*,31.4*
CC(C)[C@H](NC(=O)c1ccco1)C(=O)Nc1ccc(OC(F)F)cc1,11.5,-1.7,-10.2,14.2,1.3,-0.7,.
Cc1ccc(S(=O)(=O)/N=C(/NC(=S)Nc2ccccc2)c2ccccc2)cc1,19.4,36.2,37.0,-5.9,1.6,45.7*,-7.5
CC(C)CC(CO)N1CCN(C(=O)c2ccc(Cl)c(Cl)c2)CCC1=O (configuration not stated),17.5,-17.1,-4.3,.,3.2,-1.1,.
COc1ccccc1Nc1nc(Cl)nc(NC(C)(C)C)n1,-29.5,32.8,17.6,-5.4,-0.1,42.4*,22.7
Cc1n[nH]c(=O)c2c(NC(=O)COC(=O)Cc3ccc(Cl)cc3Cl)oc(C)c12,24.6,-7.3,13.1,.,2.0,8.5,.
Cc1cc(C)cc(NC(=O)C2CCN(S(=O)(=O)c3ccc4[nH]c(=O)ccc4c3)CC2)c1,5.9,-9.8,-13.7,15.7,-8.6,-19.0,.
Cc1n[nH]c(C)c1CCOc1ccc(C(C)C)cc1,2.2,36.1,43.1,21.4,96.5*,48.5*,29.5*
O=C(C#Cc1cccc([N+](=O)[O-])c1)c1ccccc1,-48.7,28.8,-20.0,-10.3,-8.4,80.0*,83.1*
Cc1cc(/C=C2\NC(=S)N(C)C2=O)ccc1N1CCCC1,33.8,30.2,-14.9,-8.8,17.2,41.9*,40.1*
COc1cc(C(C)=O)ccc1OCC(=O)Nc1ccc(Cl)c(S(=O)(=O)N2CCOCC2)c1,-1.3,23.8,0.4,.,.,12.4,.
COc1cc(NC(=O)c2cccs2)cc(OC)c1,49.3,25.8,28.9,65.2*,-1.4,69.8*,55.8*
CN(CC(=O)Nc1ccccc1Cl)C(=O)COC(=O)c1ccc([N+](=O)[O-])s1,13.8,27.2,36.4,.,.,47.0*,52.4*
O=C(Nc1ccncc1)c1cc(-c2ccccn2)nc2ccccc12,8.2,18.6,-16.1,-3.5,-7.5,-7.3,.
Cc1ccc(C)c(S(=O)(=O)Nc2ccc(-n3cnnn3)cc2)c1,-12.9,16.4,12.6,.,.,3.4,.
CC1(C)CC2CC(C)(CN2S(=O)(=O)c2cccc(C(N)=O)c2)C1 (configuration not stated),10.0,16.7,29.0,.,.,1.7,.
CCc1cc(CNC(=O)c2ccc(OC3CCN(CCc4ccccc4)CC3)cc2)on1,8.3,11.9,5.4,7.9,1.4,8.2,.
COc1cccc(NC(=O)c2ccc(CN3CCN(c4ccccc4)CC3)cc2)c1,31.1,26.6,26.0,0.6,-4.4,51.1*,20.6
O=C(OCc1ccc(Br)cc1)c1ccncc1,14.8,22.6,0.9,8.7,-1.0,6.3,.
CO/N=C(\c1nonc1N)N1CCN(c2ccc(Cl)cc2[N+](=O)[O-])CC1,9.7,26.9,36.5,-4.6,1.3,43.4*,31.1*
C=CCNC(=S)N/N=C/c1cccc([N+](=O)[O-])c1,-1.7,37.9,32.9,-9.7,1.3,46.6*,40.4*
Cn1c2ccc(Br)cc2c2nnc(SCC(=O)O)nc21,15.6,31.2,28.1,-10.1,-2.0,59.9*,75.2*
CC1Cc2ccccc2N1C(=O)C1CCCN(S(=O)(=O)c2cccc3nsnc23)C1 (configuration not stated),7.6,34.2,33.1,5.5,22.9,44.3*,-27.4
COc1ccc(NC(=O)c2ccc(CN3CCN(c4ccccc4)CC3)cc2)cc1,18.8,13.7,15.7,28.4,4.9,5.8,.
COc1ccc(/C=N/Nc2cc(N3CCOCC3)ncn2)c(OC)c1,22.3,-4.4,-3.6,-2.5,-2.9,-2.7,.

# Assay outcomes (PubChem)
